From PubChem BioAssay AID1159580 (chemical genetic matrix, 2015)
The campaign covered roughly 5,500 compounds. About 2,000 (36%) were called active. Roughly 18% stayed inconclusive and do not appear here. No stated cut-off is given here; in the data, active means normalized growth mostly below about 0.91 (no sharp cut-off); inconclusive means no clear call, values can overlap the other calls; inactive means mostly above about 0.92. This is one part of the list.

Assay: chemical genetic growth profiling, strain panel (AID 1159580);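 further: tested at 20 µM; growth read once vehicle control cultures reached saturation at 30 °C; 1 = growth at the plate median or of vehicle wells; lower values mean less growth of the strain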
Details: S. cerevisiae deletion strains, growth OD

Measured: normalized growth

O=C(O)c1cc(=O)c2ccc(Cl)cc2[nH]1
inactive: locus YAL013W, strain DEP1, hits give low values 1.01 | locus YAL021C, strain ccr4, hits give low values 1 | locus YAL026C, strain drs2, hits give low values 1.03 | locus YAL030W, strain snc1, hits give low values 1.01 | locus YAL040C, strain CLN3, hits give low values 1.01 | locus YBL061C, strain skt5, hits give low values 1.02 | locus YBR009C, strain hhf1, hits give low values 1.01 | locus YBR021W, strain FUR4, hits give low values 1.01 | locus YBR023C, strain chs3, hits give low values 1.02 | locus YBR171W, strain sec66, hits give low values 1.03 | locus YBR229C, strain ROT2, hits give low values 1.02 | locus YBR231C, strain swc5, hits give low values 1.02 | locus YBR279W, strain paf1, hits give low values 1.01 | locus YCL011C, strain gbp2, hits give low values 1.02 | locus YCL016C, strain dcc1, hits give low values 1.04 | locus YCL029C, strain bik1, hits give low values 0.998 | locus YCL061C, strain MRC1 (second series), hits give low values 1.01 | locus YCL061C, strain MRC1, hits give low values 1.01 | locus YCL069W, strain vba3, hits give low values 1.01 | locus YCR088W, strain abp1, hits give low values 1.01 | locus YDL005C, strain med2, hits give low values 1.02 | locus YDL035C, strain GPR1, hits give low values 1.02 | locus YDL040C, strain nat1, hits give low values 1.01 | locus YDL074C, strain BRE1, hits give low values 1.06 | locus YDL101C, strain DUN1, hits give low values 1.01 | locus YDL134C, strain PPH21, hits give low values 1.01 | locus YDL185W, strain tfp1, hits give low values 0.988 | locus YDL192W, strain arf1, hits give low values 0.993 | locus YDR001C, strain nth1, hits give low values 1.01 | locus YDR069C, strain doa4, hits give low values 0.999 | locus YDR101C, strain arx1, hits give low values 0.999 | locus YDR137W, strain rgp1, hits give low values 1.01 | locus YDR150W, strain NUM1, hits give low values 1.01 | locus YDR159W, strain sac3, hits give low values 0.998 | locus YDR162C, strain NBP2, hits give low values 1.01 | locus YDR195W, strain ref2 1 | locus YDR297W, strain sur2, hits give low values 1.02 | locus YDR318W, strain mcm21, hits give low values 0.989 | locus YDR334W, strain swr1, hits give low values 1.01 | locus YDR335W, strain msn5, hits give low values 1.03 | locus YDR363W, strain ESC2, hits give low values 1.03 | locus YDR388W, hits give low values 0.999 | locus YDR392W, strain spt3, hits give low values 1.07 | locus YDR502C, strain sam2, hits give low values 1.01 | locus YEL003W, strain gim4, hits give low values 1.02 | locus YEL037C, strain rad23, hits give low values 1.02 | locus YEL061C, strain CIN8 (second series), hits give low values 1.01 | locus YEL061C, strain CIN8, hits give low values 1.01 | locus YER002W, strain NOP16, hits give low values 1.03 | locus YER015W, strain faa2, hits give low values 1.02 | locus YER016W, strain bim1, hits give low values 1.04 | locus YER110C, hits give low values 0.99 | locus YER111C, strain swi4, hits give low values 1.01 | locus YER155C, strain BEM2 (second series), hits give low values 1.02 | locus YER155C, strain BEM2, hits give low values 1.01 | locus YER167W, strain BCK2, hits give low values 0.995 | locus YFR010W, strain ubp6, hits give low values 0.986 | locus YGL078C, strain dbp3, hits give low values 1 | locus YGL086W, strain mad1, hits give low values 1 | locus YGL167C, strain pmr1, hits give low values 1.01 | locus YGL173C, strain kem1, hits give low values 1.02 | locus YGL227W, strain vid30, hits give low values 1.04 | locus YGL240W, strain doc1, hits give low values 1.01 | locus YGL248W, strain PDE1, hits give low values 1.03 | locus YGL253W, strain hxk2, hits give low values 1.02 | locus YGR078C, strain PAC10, hits give low values 1.03 | locus YGR135W, strain pre9, hits give low values 0.976 | locus YGR252W, strain gcn5, hits give low values 0.992 | locus YHR013C, strain ard1, hits give low values 1.04 | locus YHR027C, strain rpn1, hits give low values 0.994 | locus YHR030C, strain SLT2, hits give low values 1.01 | locus YHR079C, strain IRE1 (second series), hits give low values 0.99 | locus YHR094C, strain hxt1, hits give low values 0.992 | locus YHR129C, strain ARP1, hits give low values 1.02 | locus YHR142W, strain chs7, hits give low values 1.04 | locus YHR200W, strain rpn10, hits give low values 0.992 | locus YIL066C, strain RNR3, hits give low values 1.03 | locus YIL073C, strain SPO22, hits give low values 0.979 | locus YIL125W, strain kgd1, hits give low values 0.994 | locus YIR030C, strain dcg1, hits give low values 0.995 | locus YJL092W, strain hpr5, hits give low values 1.02 | locus YJL095W, strain BCK1 (second series), hits give low values 1.03 | locus YJL095W, strain BCK1, hits give low values 1.04 | locus YJL115W, strain asf1, hits give low values 1.01 | locus YJL129C, strain trk1, hits give low values 1.03 | locus YJL134W, strain LCB3, hits give low values 1.01 | locus YJL154C, strain vps35, hits give low values 1.01 | locus YJL164C, strain tpk1, hits give low values 1.01 | locus YJL166W, strain qcr8, hits give low values 1.02 | locus YJL168C, strain set2, hits give low values 0.992 | locus YJL187C, strain SWE1 (second series), hits give low values 1.04 | locus YJL187C, strain SWE1, hits give low values 1.02
